Measured values published in PubChem BioAssay (NCI).
This is part of a sample that, as a whole, favours compounds with a hit. Of some 79,000 tested, about 15% had one in any assay. Values without a mark were called inactive. Activity calls are given as the source filed them. Rule as the data show it: active = growth inhibition above about 70%; inactive = the rest.

Experiment: NCI Yeast Anticancer Drug Screen. Data for the rad50EPP+ strain (AID 151);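 also: 0% = growth of vehicle-treated control cultures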
Settings: S. cerevisiae rad50 mutant strain, hits give high values
Procedure: Growth inhibition of yeast strains with defined genetic alterations is measured as a screen for potential anti-cancer activity. Selected strains with alterations in DNA damage repair or cell cycle control were exposed to compounds and growth inhibition was measured relative to vehicle treated controls. The strain used in this assay is rad50EPP+

Row | Structure (SMILES) | growth inhibition (at 1.2 µM) [%] | growth inhibition (at 3.7 µM) [%] | growth inhibition (at 11.0 µM) [%] | growth inhibition (at 33.0 µM) | growth inhibition (at 100.0 µM)
1 | CN(C)c1ccc(C2CC(C)(O)Oc3cc4c(cc32)OCO4)cc1 (stereo not given) | 2 | 4 | 20 | 36% | 59%
2 | Cc1cc(C)c(NC(=S)NC(=O)c2ccccc2)cc1C | -44 | -41 | -25 | -18% | -5%
3 | Oc1ccc2c(c1)C(O)CCCC2 (stereo not given) | 10 | 25 | 40 | 53% | 71% (active)
4 | O=C(O)c1cc2ccc(Cl)cc2c(O)c1C1=CCCCC1 | 8 | 8 | 13 | 13% | 33%
5 | O=[N+]([O-])c1cc(S(=O)(=O)Nc2ccccc2)ccc1Nc1ccccc1 | 2 | 2 | 23 | 19% | 3%
6 | CC(=O)ON=C1C=CC(=C(C#N)c2ccc(Cl)cc2)C=C1 | 19 | 38 | 64 | 91% (active) | 96% (active)
7 | O=C1CSC(c2cccc(Cl)c2)N1c1ccc(-c2ccc(-n3c(-c4ccccc4)nc4ccccc4c3=O)cc2)cc1 (stereo not given) | -1 | 4 | 8 | 9% | -4%
8 | CC(C)(C)CC(C)(C)c1cc(O)c(O)c(CN2CCCCC2)c1 | -5 | -6 | -12 | -14% | -11%
